# Inconclusive results are not listed. Values without a mark were called inactive. Calls of active or inactive are those of the source. Calls follow the shape of the dose curve; as a rule, active = well fitted inhibition curve with a large enough effect; inconclusive = small, poorly fitted or top-dose-only effect; inactive = flat fitted curve, though single readings scatter.
# Biological target: Calcium and integrin-binding protein 1 (Homo sapiens) (UniProt Q99828)
# Assay: Primary qHTS for Identification of Calcium Integrin Binding Protein 1 (CIB1) Competitor (AID 1508620);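 also: GST tagged CIB1 binding a fluorescein labelled alphaIIb integrin peptide tracer; top concentration of the series differs between compounds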
# Details: CIB1-GST / FITC-alphaIIb peptide fluorescence polarization; series mostly up to 114 µM; activity change, negative = inhibition: at the top concentration
# In short: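 CIB1-GST (1 uM final) and compound incubated 15 min at room temperature before adding FITC-alphaIIb peptide tracer (100 nM final). Competition for binding read by fluorescence polarization (ex 480, em 540) after another 15 min at room temperature.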
# % is scaled to controls: 0 for no effect and ±100 for the full control effect.
# Calcium and integrin-binding protein 1 (Homo sapiens), sequence (Q99828 whole entry, looked up): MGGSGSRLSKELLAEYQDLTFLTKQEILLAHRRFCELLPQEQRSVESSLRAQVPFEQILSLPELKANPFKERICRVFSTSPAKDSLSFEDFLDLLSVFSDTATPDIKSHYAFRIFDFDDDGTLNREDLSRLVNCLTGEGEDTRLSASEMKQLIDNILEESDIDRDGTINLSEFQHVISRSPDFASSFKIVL
SMILES,"activity change, negative = inhibition [%]",Potency
O=C(Nc1cccc(C(F)(F)F)c1)c1cccs1,3.52,
CCOC(=O)c1ccc(-c2ccc3ncnc(NCCc4cnc[nH]4)c3c2)o1,5.47,
Cc1cnc(-c2ccccc2OC(C)C)nc1NCc1ccc(-n2ccnn2)cc1,-7,
O=C1CCc2cc(S(=O)(=O)Nc3ccc(Cl)c(Cl)c3)c(F)cc2N1,,inactive
O=S(=O)(Nc1nccs1)c1ccc(NCc2ccccc2O)cc1,-11,
Cc1csc(CNc2ncnc3ccc(-c4ccccc4Cl)cc23)c1,4.98,
COc1cccc(C2c3c(ncn(-c4cccc(OC)c4)c3=N)Oc3ccc4ccccc4c32)c1 (stereo not given),8.33,
Cn1nnnc1Sc1ncnc2scc(-c3ccc(C(=O)OC(C)(C)C)cc3)c12,9.64,
COc1ccc(NC(=O)c2cnn3c(-c4ccccc4)cc(C)nc23)cc1,1.5,
S=C(Nc1ccc(Cl)c(Cl)c1)Nc1nnc(-c2ccncc2)s1,-13.9,
O=C(Nc1ncc(Cc2ccc(C(F)(F)F)cc2)s1)c1ncc(-c2ccccc2)[nH]1,3.58,
CCOC(=O)c1[nH]c2c(c1C)C(=O)CC(c1ccco1)C2 (stereo not given),,inactive
O=C1CCc2cc(S(=O)(=O)Nc3cccc(Br)c3)ccc2N1,-2.16,
N/C(=N\c1nnc(-c2ccncc2)s1)Nc1ccc(Cl)c(Cl)c1,7.38,
N#Cc1nc(Nc2cc(F)cc(F)c2)c2ncn(CCCO)c2n1,5.69,
COC(=O)c1ccc(Nc2nc(-c3ccncc3)nc3ccccc23)cc1OC,1.55,
COc1cccc(CCN2C(=O)c3ccccc3NC2c2ccc(OC)c(COc3c(C)cc(NC(C)=O)cc3C)c2)c1 (stereo not given),-3.63,
CCOC(=O)C1CCN(C(=O)C(C)(C)NC(=O)Nc2ccc3ccccc3c2)CC1,-18.8,
COc1ccc2ncnc(NCC3CCCO3)c2c1-c1ccc2c(c1)OCO2 (stereo not given),-3.78,
C=Cc1cc(F)c(S(=O)(=O)N2CCN(S(=O)(=O)c3ccc4c(c3)OCCO4)CC2)cc1F,7.85,

SMILES,"activity change, negative = inhibition [%]",Potency
Cc1cc2c(s1)c1cnn(Cc3ccc(OC(F)F)cc3)c(=O)c1n2C,-2.55,
Cc1cc2c(s1)c1cnn(Cc3ccccc3Cl)c(=O)c1n2C,4.23,
N#Cc1nc(Nc2cc(F)cc(F)c2)nc(NC2CCCC2)n1,-0.12,
Cc1cc2c(s1)c1cnn(Cc3cccc([N+](=O)[O-])c3)c(=O)c1n2C,2.52,
Cc1cc2c(s1)c1cnn(Cc3ccc(-n4cncn4)cc3)c(=O)c1n2C,1.36,
Cc1nc(-c2ccccc2C(C)C)nc(NCc2ccc(-c3cccnc3)cc2)c1C,4.31,
O=C(O)c1ccc2c(c1)C(=O)N([C@]1(C(=O)O)C[C@H]1c1ccccc1)C2=O,-2.57,
O=C1c2ccccc2NC(c2ccc(Br)o2)N1O (stereo not given),-8.79,
Cc1noc(Nc2sc3c(c2-c2nc4ccccc4s2)CCNC3)n1,2.87,
O=C(Cc1ccc(Cl)c(Cl)c1)Nc1ccc([S+](=O)([O-])Nc2ccc([N+](=O)[O-])cc2)cc1,-12.3,
COc1cccc(NCc2ccc(O)c3ncccc23)n1,11.3,
Cc1cncc(NC(=S)N2CCN(c3cccc(C(F)(F)F)c3)CC2)c1,4.35,
Cc1cccc(C)c1-n1c(SCC(=O)NCCCCCC(=O)O)nnc1-c1cccc([S+](=O)([O-])N2CCCC2)c1,-2.74,
O=C(CNC(=O)C1CCCC1)OC(C(=O)Nc1cc(C(F)(F)F)ccc1Cl)c1ccccc1 (stereo not given),2.28,
Cc1ccc(Nc2nc(C#N)nc(NC3CCCC3)n2)cc1,3.33,
Cc1cc2c(s1)c1cnn(Cc3ccc(F)c(C)c3)c(=O)c1n2C,7.04,
NC(=O)C1CCN(c2nc(-c3cccc4sc5ccccc5c34)cs2)CC1,-3.42,
Cn1nnnc1Sc1ncnc2scc(-c3cccc([N+](=O)[O-])c3)c12,-17.8,
Cc1cc2c(s1)c1cnn(Cc3ccc(F)cc3)c(=O)c1n2C,5.77,
Nc1ncnc2c1ncn2[C@@H]1O[C@H](CN[S+](=O)([O-])NC(=O)c2cccc(-c3noc(-c4ccccc4F)n3)c2)[C@@H](O)[C@H]1O,-9.64,

# — PubChem BioAssay (NCATS)
